Data on 40 molecules can be found in PubChem BioAssay (NCI).

Molecules are shown by their SMILES. “And” between values parts separate entries of the source, which are not always exact repeats. Identical values can stand only once. About 83,000 compounds went through this panel and 20% of them were active in at least one assay; those are over-represented in the sample as a whole.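 For each line, cells grew in 96-well plates with the test compound present at a single concentration for 48 hours.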 The source made the active and inactive calls.

The assay has as its system OVCAR-5 ovarian. The experiment in a line: NCI-60 one-dose screen, 48 h (100 = growth as untreated, 0 = no growth, -100 = all killed). The following applies: 10 µM unless noted. The protocol: Growth inhibition of the OVCAR-5 human tumor cell line is measured as a screen for anti-cancer activity. Cells are grown in 96 well plates and exposed to the test compound for 48 hours. Compounds are tested at a single concentration, which is 10^-5 M for most compounds. The reported endpoint is percent growth (GI% or GIPRCNT), where numbers from 0 - 100% represent growth inhibition, and numbers from -100% - 0 represent cell death. For example, a value of 40 represents 60% growth inhibition. A value of 0 means no net growth occurred over the course of the experiment. A value of -40 indicates 40% of cells at the beginning of the experiment died by the end of the experiment. A value of -100 means all cells are dead at the end of the experiment.
NCI-60 Human Tumor Cell Lines Screen was performed using the standard one-dose NCI protocol, which is described in more detail at https://dtp.cancer.gov/discovery_development/nci-60/default.htm.
Compounds with GIPRCNT values below 10 were considered active. Activity score was based on GIPRCNT using the following formula: […]
Score is 0 for GIPRCNT values of 100 or above, 50 for GIPRCNT values of 0, and 100 for GIPRCNT values of -100.
For the molecule `Oc1c(C(Nc2ccccc2)c2ccccc2)ccc2cccnc12` (stereo not given), the growth is 59.5% (inactive).
For `CCCCCCC1N=C(N)N=C(N)N1c1cccc(Cl)c1` (stereo not given), the growth was 58.9% (inactive).
For `CN(C)c1ccc(C(=C2C=CC(=[N+](C)C)C=C2)c2ccc(N(C)C)cc2)cc1`, the growth was -34.4% (active).
With `CCCCCCCCCCCC[n+]1ccccc1` (tested in a mixture with another compound) the figure was -22.6% (active).
Under `CC(=O)Nc1ccc(C(=O)CCl)cc1` stands 94.5% (inactive); under `O=C1C=CC(=O)N1C1CCCCCCCCCCC1`, 99.8% (inactive); under `CN(C)c1ccc(/C=C/c2sc3ccc4ccccc4c3[n+]2C)cc1`, -27.3% (active).
With `COC(=O)C(=[N+]=[N-])C(=O)c1ccc([N+](=O)[O-])o1` the figure was 110% (inactive).
As to `O=C(c1ccccc1)c1cc2ccccc2oc1=O`, the growth was 102% (inactive).
Take `CCOc1ccc(C(CN2CCOCC2)C(C)=O)cc1OC` (stereo not given): the growth is 99.1% (inactive).
With `Cc1cc(=O)oc2cc(O)cc(O)c12` the figure was 96.4% (inactive); with `CC(O)C(O)C(O)C(O)C(O)C(=O)NNc1ccccc1` (stereo not given), 84.6% (inactive).
Under `CN=C(N)N/N=C(\c1ccccc1)c1ccc(Br)cc1` stands 32.4% (inactive).
Under `COc1ccc2c(c1)c(CC(=O)O)c(C)n2C(=O)c1ccc(Cl)cc1` stands 105% (inactive); under `O=C1CSC(=S)N1Cc1cccnc1`, 106% (inactive).
Regarding `NC(=S)N/N=C\c1nccc2c(C(F)(F)F)cccc12`, the growth was 36% (inactive).
With `CCCCCCCCCCCC(=O)OC(C)C(=O)NCCCC` (stereo not given) the figure was 107% (inactive); with `CC12CCC(O)CC1=CCC1C2CCC2(C)C3=NN=CC3CC12` (stereo not given), 106% (inactive); with `CCCCCCCCCCCCCCCCCC[S+](C)CC` (stereo not given), 9.31% (active).
With `COc1cc2c(c(OC)c1OC)-c1ccc(NCc3ccccc3)c(=O)cc1[C@@H](NC(C)=O)CC2` the figure was 41.8% (inactive).
As for `Cc1onc(-c2ccccc2)c1C(=O)N/N=C/c1cc(Cl)cc(Cl)c1O`, the growth is 58.1% (inactive).
Under `CC/C(=C(/CC)c1ccc(O)cc1)c1ccc(O)cc1` stands 89.4% (inactive); under `CCc1cnc2ccccc2c1/C=C/c1ccc(N(C)C)cc1`, 75% (inactive); under `NC(=Nc1nc(-c2ccccn2)cc2ccccc12)c1ccccn1`, -15.7% (active).
Under `COc1ccc2nc3cc(Cl)ccc3c(NCCCCCN3CCCCC3)c2c1` stands -27.1% (active); under `Cc1cc(I)nc2ccccc12`, 100% (inactive).
Under `CCN(CC)CC(O)c1cc(-c2ccc(Cl)cc2)nc2cc(Cl)ccc12` (stereo not given) stands 14.2% (inactive); under `CC1=CC(=NC(=O)CBr)C=C/C1=N\S(=O)(=O)c1ccccc1`, 122% (inactive); under `OC(CSc1ccccc1)CN1CCN(c2ccc(Cl)cc2)CC1` (stereo not given), 102% (inactive).
Turning to `O=[N+]([O-])c1cc(-c2ccccc2)c(O)c([N+](=O)[O-])c1`, the growth was 94.6% (inactive).
Under `CCCCCCCCCCCCNCCCc1ccccc1` stands 81.2% (inactive); under `CCCCCCCCCCCC1=NCCCN1CCCC`, 93.4% (inactive).
Under `CCC1C[N+]2=C(c3cc(OC)c(OC)cc3CC2)c2c1cc1n2CCc2cc(OC)c(OC)cc2-1` (stereo not given) stands 79.7% (inactive).
With `OC(c1cc(-c2ccc(C(F)(F)F)cc2)nc(C(F)(F)F)c1)C1CCCCN1` (stereo not given) the figure was 30.4% (inactive) and -33.3% (active) and 61% (inactive).
Turning to `NC(=S)N/N=C\c1nccc2c(N)cccc12`, the growth is 48% (inactive).
In the case of `Cc1nc([N+](=O)[O-])c(Sc2nncc(-c3ccccc3)n2)n1C`, the growth is 79.7% (inactive).
In the case of `COc1cc(/C=C/C(=O)CC(=O)/C=C/c2ccc(O)c(OC)c2)ccc1O`, the growth is 61.1% (inactive).
For the molecule `CC(C)=CCCC(C)C1=C(O)C(=O)C(C)=CC1=O` (stereo not given), the growth is 97.4% (inactive).
With `N=C(N)Sc1cccc[n+]1[O-]` the figure was 98.2% (inactive).
With `CC1CC(C)(C)OB(OC(C)CC(C)(C)OB2OC(C)CC(C)(C)O2)O1` (stereo not given) the figure was 103% (inactive).
